In PubChem BioAssay (EPA / NIEHS):
“And” between values parts separate entries of the source, which are not always exact repeats. Equal entries are not always repeated. Inconclusive results are not listed. The source made the active and inactive calls. The calls were made as follows: active = hit-call score of the fitted dose curve at least 0.9, where 1 is the maximum; inconclusive = response in the unintended direction; inactive = score below 0.9.

Columns and labels:
[1] = target: Cellular tumor antigen p53 (Homo sapiens) (UniProt P04637); assay: TOX21_p53_BLA_p2_ratio: Tox21 HCT-116 p53 Agonism Beta-lactamase Assay, Ratio, Phase 2 (AID 2283592)
How it was run: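 Plated HCT116 p53-bla cells (4000/well) received compound after 5 h, then 16 h at 37C/5% CO2. CCF4-AM added, 2 h RT. Ratio of 460 to 530 nm emission taken as the p53 reporter signal.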

[2] = TOX21_p53_BLA_p3_viability: Viability Assessment in the Tox21 HCT-116 p53 Agonism Beta-lactamase Assay, Phase 3 (AID 2283593);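 also: cells exposed to compound for 16 h before reading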
How it was run: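 HCT-116 cells (4000/well) rested 5 h at 37C, then got DMSO compounds by pin tool (217-fold dilution) for 16 h at 37C, 5% CO2. After the bla read, CellTiter-Glo was added and luminescence read at 30 min, room temperature.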

[3] = target: Cellular tumor antigen p53 (Homo sapiens) (UniProt P04637); assay: TOX21_p53_BLA_p3_ratio: Tox21 HCT-116 p53 Agonism Beta-lactamase Assay, Ratio, Phase 3 (AID 2283596)
How it was run: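 Cells were seeded at 4000/well, rested 5 h at 37C, then dosed with DMSO compound solutions (217-fold dilution) for 16 h. CCF4-AM substrate was loaded for 2 h at room temperature, and the 460/530 nm emission ratio was fitted for gain of signal versus DMSO.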

[4] = TOX21_p53_BLA_p4_viability: Viability Assessment in the Tox21 HCT-116 p53 Agonism Beta-lactamase Assay, Phase 4 (AID 2283597);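 also: hits lower the luminescence signal meaning cytotoxicity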
How it was run: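 Readout: ATP luminescence (CellTiter-Glo), measured 30 min after reagent addition at RT. The reagent followed a 2 h CCF4-AM incubation, and the cells had been exposed to compound for 16 h at 37C.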

[5] = target: Cellular tumor antigen p53 (Homo sapiens) (UniProt P04637); assay: TOX21_p53_BLA_p5_ratio: Tox21 HCT-116 p53 Agonism Beta-lactamase Assay, Ratio, Phase 5 (AID 2283599)
How it was run: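 HCT-116 cells carrying a p53-inducible beta-lactamase reporter were seeded at 4000 cells/well and dosed after 5 h with compound in DMSO (217-fold dilution). After 16 h at 37C, CCF4-AM substrate was added for 2 h, and the 460/530 nm emission ratio was scored as gain-of-signal versus DMSO.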

[6] = TOX21_p53_BLA_p5_viability: Viability Assessment in the Tox21 HCT-116 p53 Agonism Beta-lactamase Assay, Phase 5 (AID 2283600)
How it was run: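 Workflow: seed 4000 cells per well, wait 5 h, add compounds (DMSO, 217-fold dilution), incubate 16 h, load CCF4-AM 2 h, add CellTiter-Glo, read luminescence after 30 min.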

[7] = target: Cellular tumor antigen p53 (Homo sapiens) (UniProt P04637); assay: TOX21_p53_BLA_p4_ratio: Tox21 HCT-116 p53 Agonism Beta-lactamase Assay, Ratio, Phase 4 (AID 2283601)
How it was run: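 HCT116 cells carrying an inducible beta-lactamase reporter were plated at 4000 cells/well, rested 5 h, then exposed to compounds in DMSO (217-fold dilution) for 16 h at 37C. CCF4-AM substrate was loaded 2 h at room temperature; 460/530 nm emission ratio scored gain-of-signal versus DMSO.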

Sequence of Cellular tumor antigen p53 (Homo sapiens) (P04637 whole entry, looked up): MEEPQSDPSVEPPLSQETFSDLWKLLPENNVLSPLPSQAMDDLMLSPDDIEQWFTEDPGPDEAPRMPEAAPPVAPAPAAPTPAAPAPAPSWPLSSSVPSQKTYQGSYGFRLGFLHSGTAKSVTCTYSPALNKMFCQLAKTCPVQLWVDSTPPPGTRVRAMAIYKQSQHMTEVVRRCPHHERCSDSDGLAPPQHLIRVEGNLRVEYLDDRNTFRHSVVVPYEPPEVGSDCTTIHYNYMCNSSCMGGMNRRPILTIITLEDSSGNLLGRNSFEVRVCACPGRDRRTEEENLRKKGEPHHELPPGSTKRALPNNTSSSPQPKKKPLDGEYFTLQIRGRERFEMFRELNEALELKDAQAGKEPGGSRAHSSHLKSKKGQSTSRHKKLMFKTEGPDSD

**Q.** For `OC[C@H]1O[C@@H](Oc2ccc(O)cc2)[C@H](O)[C@@H](O)[C@@H]1O`, which outcome [1] is on record?
**A.** inactive

**Q.** What about the outcome [2] of the same compound?
**A.** inactive

**Q.** What about the outcome [3] of the same compound?
**A.** inactive

**Q.** What about the outcome [4] of the same compound?
**A.** inactive

**Q.** And the outcome [5]?
**A.** inactive

**Q.** And the outcome [6]?
**A.** inactive

**Q.** And the outcome [7]?
**A.** inactive

**Q.** With `CC(C)C[C@H](NC(=O)OCC1c2ccccc2-c2ccccc21)C(=O)O` as the compound, how does the outcome [1] read?
**A.** inactive

**Q.** And the outcome [4]?
**A.** inactive

**Q.** And the outcome [5]?
**A.** inactive

**Q.** And the outcome [6]?
**A.** inactive

**Q.** With `CCCC(=O)OCCc1ccccc1` as the compound, how does the outcome [3] read?
**A.** inactive

**Q.** What about the outcome [5] of the same compound?
**A.** inactive

**Q.** What about the outcome [7] of the same compound?
**A.** inactive

**Q.** For `CCOc1ccc(N=Nc2ccc(C=Cc3ccc(N=Nc4ccc(OCC)cc4)cc3S(=O)(=O)O)c(S(=O)(=O)O)c2)cc1`, which outcome [2] is on record?
**A.** inactive

**Q.** What about the outcome [6] of the same compound?
**A.** inactive

**Q.** And the outcome [7]?
**A.** inactive

**Q.** What does the source list for `CCCCC(CC)C(=O)OC(C)C` (stereo not drawn)?
**A.** outcome [1]: inactive; outcome [3]: inactive; outcome [5]: inactive; outcome [6]: inactive; outcome [7]: inactive

**Q.** Which results are given for `CC/C=C\CCOC(=O)CC`?
**A.** outcome [2]: inactive; outcome [3]: inactive; outcome [5]: inactive; outcome [7]: inactive

**Q.** Which results are given for `COc1ccccc1[N+](=O)[O-]`?
**A.** outcome [1]: inactive; outcome [2]: inactive; outcome [3]: inactive; outcome [5]: inactive; outcome [7]: inactive

**Q.** For `CCCSc1ccc2nc(NC(=O)OC)[nH]c2c1`, which AC50 [1] is on record?
**A.** 336 nM (active) and 247 nM (active)

**Q.** And the outcome [2]?
**A.** inactive

**Q.** And the AC50 [3]?
**A.** 394 nM (active) and 199 nM (active)

**Q.** And the outcome [4]?
**A.** inactive

**Q.** And the AC50 [5]?
**A.** 373 nM (active) and 193 nM (active)

**Q.** What about the outcome [6] of the same compound?
**A.** inactive

**Q.** What about the AC50 [7] of the same compound?
**A.** 339 nM (active) and 175 nM (active)

**Q.** Which outcome [1] does the source give for `NCC1CCCC(CN)C1` (stereo not drawn) here?
**A.** inactive

**Q.** And the outcome [3]?
**A.** inactive

**Q.** What about the outcome [5] of the same compound?
**A.** inactive

**Q.** And the outcome [6]?
**A.** inactive

**Q.** And the outcome [7]?
**A.** inactive
